# Assay results published in the OligoGym collection.
# Target: DOCK1
# Test: pooled miR-30 sensor sort-seq; sequence = guide strand
# Details: shRNA
# Further: reference of the scale not given here.
row,Sequence,sensor-assay potency score (higher = more potent)
1,TATTATATCTGTTACATCCATC,-0.566
2,TATCTTGTGTTGACCAAGGTTG,-0.193
3,TTACAATCTGCTCTGACACTGG,0.172
4,TTCGACTTCATGATCCAGCTTG,0.58
5,TTGTCTGTTAATATCTATGTTC,-0.583
6,TTGTACTGTTCGTCTCCTCTGC,0.121
7,TAACACTTTGTACTGTTCGTCT,-0.198

# Target: DOK4
# Test: as above
# Details: shRNA
row,Sequence,sensor-assay potency score (higher = more potent)
1,TTCCCCAGCATCACACATCCGG,-0.865
2,ATAGTGTCTTGTACCACTCCTC,-0.442
3,TTGAGGAGGTCTGTTTCCGAGC,-1.09
4,TCTAGCTCTGAGTCGCAGGTGA,-0.0163
5,TTCTTCTCCATTTCCAGCAGGA,0.267
6,TAGTGTCTTGTACCACTCCTCT,-0.903
7,TTTAGCAGGATGAATCTGTTGA,0.432
8,TAGCAGGATGAATCTGTTGAGG,-1.03
9,TAGCTCTGAGTCGCAGGTGAAG,-1.6
10,TCTGAGTCGCAGGTGAAGGTAC,-0.935
11,TTCTCCCAGACTGATGTCGTTG,-1.27
12,TTGCTGATCTCAGTCACCTTGG,-0.109
